# SARS PLP yeast – qHTS of Yeast-based Assay for SARS-CoV PLP | S. cerevisiae expressing SARS-CoV PLpro, growth rescue | Potency, µM (titrated, usually from 32.9 µM), without a hit: at the highest dose activity, positive = growth rescue, hits mostly activators | actives 0.19% (n = 330,000) | AID 485353, 2010; calls by dose curve; further: 0% is about no effect; nearly all actives have a fitted effect of over 55% in size
# Sm TGR inh – qHTS Assay for the Inhibitors of Schistosoma Mansoni Peroxiredoxins; Schistosoma mansoni thioredoxin glutathione reductase (TGR), Q962Y6; actives 3% (n = 360,000); Potency, µM (series often up to 114 µM), for inactives: at the top dose activity change, negative = inhibition, most hits filed as inhibitors; purified TGR, DTNB reduction, TNB absorbance 405 nm; active means well fitted inhibition curve with a large enough effect; inconclusive means small, poorly fitted or top-dose-only effect; inactive means no such curve, though single readings can be large or run the other way; further: on the % scale 0 is the no-effect control and ±100 the full control effect; nearly all actives have a fitted effect of over 60% in size
#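 Kinetic colorimetric format: TGR-catalysed, NADPH-driven DTNB reduction monitored via TNB absorbance. Enzyme dispensed at 20 nM; compound exposure 15 min at room temperature before reaction start.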
# * hit, by the source's call; ? = inconclusive; nt = not tested or not shown. Most compounds without a hit are left out; they make up all but 3% or so of the library. Potency means the concentration at half of the fitted maximal effect.
SMILES,SARS PLP yeast,Sm TGR inh
CCOCCCNC(=O)C1CCC(CNS(=O)(=O)c2ccc(NC(C)=O)cc2)CC1 (stereo not drawn),nt,25.1%
CC(=O)OCC1=C(C(=O)O)N2C(=O)C(NC(=O)c3ccc(COc4ccc(Cl)cc4)o3)C2SC1 (stereo not drawn),8.4%,22.4µM*
O=C(Nc1ccccc1N(C(=O)c1ccco1)S(=O)(=O)c1cccs1)c1ccco1,1.7%,44.7µM*
CCN(CC)c1ccc(/C=C2/C(=O)NC(=O)N(CC3CCCO3)C2=O)cc1 (stereo not drawn),-5.3%,-26.0%
CC1CC(C)CN(C(=O)c2ccc(-c3ccc([N+](=O)[O-])cc3)o2)C1 (stereo not drawn),2.6%,3.16µM*
O=S(=O)(NCC(c1cccs1)S(=O)(=O)c1ccccc1)c1ccc(F)cc1 (stereo not drawn),nt,0.501µM*
Cc1ccccc1-c1nc2scc(CCNS(=O)(=O)c3ccccc3)n2n1,nt,-1.4%
COc1ccc2[nH]c(C)c(C(=O)CN3CCc4cc(OC)c(OC)cc4C3)c2c1,2.9%,-1.3%
O=[N+]([O-])c1nn(-c2ccc3c(c2)OCCO3)n(O)c1=NCc1ccccc1Cl,3.8%,2.7%
CCOc1ccc(-c2nc(C(N)=O)c3c(n2)n(-c2ccc4c(c2)OCO4)c(=O)n3CC)cc1,nt,2.9%
CC(Nc1cccc2ccccc12)C(=O)N/N=C/c1ccc([N+](=O)[O-])cc1 (stereo not drawn),-51.4%,-10.4%
CCN(CC)c1ccc(/C=N/NC(=O)c2ccc3nc[nH]c3c2)c(O)c1,3.16µM*,9.8%
COc1ccc(CNC(=S)NC2CCCCC2)cc1,0.7%,4.1%
O=C1/C(=C/c2ccc(O)c(O)c2)SC(=S)N1Nc1ccccc1,5.4%,-25.1%
O=C(OCn1ncc(Br)c(Br)c1=O)c1ccccc1Cl,-29.4%,1.26µM*
CCCc1nnc(NC(=O)c2cc(=O)c3ccccc3o2)s1,nt,-0.7%
O=C(Nc1ccccc1)c1ccc(-c2ccc([N+](=O)[O-])cc2)o1,-3.8%,3.55µM*
O=C(NCc1ccc2[nH]c3c(c2c1)CCCC3)c1ccc(S(=O)(=O)N2CCOCC2)cc1,3.7%,-0.7%
Cc1cc(Nc2cc(Cl)ccc2C)n2nc(-c3ccccc3)nc2n1,nt,5.1%
Cc1ccc(-c2nc(CS(=O)CC(=O)NCc3ccc(Cl)cc3)c(C)o2)cc1 (stereo not drawn),18.0%,?
C=CCc1ccc(O)c(-c2ccc(O)c(CC=C)c2)c1,-3.3%,44.7µM*
Cn1cnc([N+](=O)[O-])c1Oc1ccccc1,14.6%,35.5µM*
COC(=O)CSc1ncnc2c1sc1nc(-c3ccco3)c3c(c12)CC(C)(C)OC3,-1.4%,3.98µM*
O=C(c1ccc(CS(=O)(=O)c2c(Cl)cccc2Cl)o1)N1CCN(c2ccccc2)CC1,nt,-13.8%
Cc1nnc(SCC(=O)N2N=C(c3ccc(Cl)cc3)CC2c2ccco2)[nH]c1=O (stereo not drawn),2.8%,12.6µM*
SMILES,SARS PLP yeast,Sm TGR inh
O=C1/C(=C/c2ccncc2)SC(=S)N1Nc1ccccc1,-4.1%,3.16µM*
Cc1ccc(OCC(=O)Nc2ccc3c(c2)nc(CCNC(=O)c2ccco2)n3C)cc1,nt,-3.3%
O=C(CSc1nncn2c1cc1sccc12)Nc1ccc(Br)cc1F,nt,0.6%
CCOc1ccc(/C=C/c2nc(C#N)c(NC(C)CC)o2)cc1 (stereo not drawn),nt,-1.9%
O=C(CSc1nc2ccccc2nc1Cc1ccc(Cl)cc1)N1CCc2ccccc21,nt,0.5%
CCOC(=O)/C(C#N)=C/c1cc2ccccc2nc1N1CCOCC1,0.2%,41.4%
CN(C)S(=O)(=O)c1ccc(C(=O)NCc2ccco2)cc1,1.1%,-6.6%
CC/C(=N\Nc1cccc2ccccc12)c1c(O)[nH]c(=O)[nH]c1=O,-1.3%,79.4µM*
CNC(=S)Nc1ccc(OC)c(OC)c1,2.2%,-14.2%
CCn1ccc2cc(S(=O)(=O)N3CCC(C(=O)NCc4ccc(OC)cc4)CC3)ccc21,nt,-8.7%
Cc1ccc(CCC(=O)Nc2ccc(S(N)(=O)=O)cc2)o1,1.2%,14.1µM*
Cc1ccc(N2CC(NC(=O)/C=C\c3ccc4c(c3)OCO4)CC2=O)cc1C (stereo not drawn),nt,-2.1%
CC(C)N1CC=C2C(C#N)=C(N)C(C#N)(C#N)[C@H](c3ccoc3)[C@H]2C1,-8.6%,?
C=CCOc1ccc(C2/C(=C(/O)c3ccc4c(c3)CC(C)O4)C(=O)C(=O)N2CCCN2CCOCC2)cc1 (stereo not drawn),-4.6%,0.0%
CC1(C)CC2(C)OC(=N)C1(C#N)C2(C#N)C#N (stereo not drawn),-0.7%,12.6µM*
O=C(CC(Nc1cccc(Cl)c1Cl)C(=O)O)c1ccccc1 (stereo not drawn),0.1%,nt
COc1ccc(O)c(/C=N/N2CCCCC2)c1,2.7%,2.8%
COc1ccccc1NC(=S)NNC(=O)c1cc(C)nn1C,3.2%,-29.7%
CCc1ccccc1Nc1sc(C(=O)c2ccccc2)c(N)c1S(=O)(=O)c1ccccc1,nt,-14.6%
O=C(NCc1ccco1)c1ccc2[nH]c(=O)c(=O)[nH]c2c1,11.4%,-31.5%
Cc1cc(C)n(C(=O)CNC(=O)c2cccc(Br)c2)n1,-11.2%,-3.1%
O=C(NCc1ccc2[nH]c3c(c2c1)CCCC3)N1CCOCC1,-1.9%,35.5µM*
CN(Cc1ccccc1)C(=O)[C@H]1CCC(=O)N1Cc1ccco1,3.4%,15.8µM*
O=[N+]([O-])c1ccc(/C=C2\CCC(C3=CCCC3)=C2N2CCOCC2)cc1,-63.8%,31.6µM*
C#CCOCCOCCOCCNc1nc(N2CCN(C(=O)CCCCCCCCCCNC(=O)[C@H]([C@@H](C)CC)n3cc(CCCCN=C(N)N)nn3)CC2)nc(N2CCN(C(=O)CCCCCCCCCCNC(=O)[C@H](CCCCN)n3cc(C)nn3)CC2)n1,3.1%,39.8µM*
SMILES,SARS PLP yeast,Sm TGR inh
CS(=O)(=O)c1ncc(Cl)c(C(=O)N(Cc2ccc(Cl)cc2)Cc2ccco2)n1,nt,1.78µM*
O=C(/C=C/NCC(=O)c1ccccc1)c1ccc(Br)cc1,-2.0%,20µM*
CCCS(=O)(=O)c1ncc(Cl)c(C(=O)Nc2c(C(=O)Nc3ccccc3)oc3ccccc23)n1,nt,-5.4%
Cc1ccc(-n2ccnc(NCCc3ccc(S(N)(=O)=O)cc3)c2=O)c(C)c1,nt,2.0%
C/C(=N\Nc1ccc(C)c(Cl)c1)c1cccnc1,-6.7%,14.1µM*
Cc1ccc(C(=O)c2oc3ccccc3c2NC(=O)c2cc(-c3ccccc3)on2)cc1,nt,0.7%
O=C(CCc1nnc2n(Cc3ccccc3Cl)c(=O)c3ccccc3n12)Nc1ccccc1,nt,0.2%
Cc1cc(/C=C2\C(=O)NC(=S)N(C)C2=O)c(C)n1C1CCCCC1,14.5%,-22.1%
COc1ccccc1/C=N/OC(=O)c1ccc(F)cc1,-4.4%,3.1%
Cc1ccc(CNC(=O)Nc2ccccc2)n1C,-0.7%,28.2µM*
O=C(O)c1ccccc1Oc1ccc(Oc2ccccc2)cc1,12.7%,0.0%
Cc1nc(-c2ccc(C)c(N3CCN(C(=O)Nc4ccccc4C(F)(F)F)CC3)c2)no1,nt,1.7%
COCCn1c(C)cc(O)c(C(c2ccccc2)N2CCN(c3ccccc3)CC2)c1=O (stereo not drawn),nt,4.47µM*
O=C(COc1cccnc1[N+](=O)[O-])Nc1cccc2ccccc12,-5.3%,-2.9%
Cc1ccccc1OCC(=O)Nc1ccc2nc(SCc3ccccc3)sc2c1,nt,-0.2%
CC(C)COc1ccc(/C(O)=C2/C(=O)C(=O)N(CCN(C)C)C2c2ccncc2)cc1 (stereo not drawn),-2.2%,-25.0%
